# According to PubChem BioAssay:
# Unmarked numbers belong to inactive results. No rule for the calls is given here.
# Biological target: Pantothenate synthetase (Mycobacterium tuberculosis (strain ATCC 25618 / H37Rv)) (UniProt P9WIL5)
# Assay: Recombinant Mtb pantothenate synthetase (PanC) inhibitors, coupled enzyme, confirmatory (AID 375);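 also: 0% = full reaction with vehicle and 100% = no enzyme background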
# Details: coupled enzyme assay; at 10 µM, hits give high values
# Pantothenate synthetase (Mycobacterium tuberculosis (strain ATCC 25618 / H37Rv)), sequence (P9WIL5 whole entry, looked up): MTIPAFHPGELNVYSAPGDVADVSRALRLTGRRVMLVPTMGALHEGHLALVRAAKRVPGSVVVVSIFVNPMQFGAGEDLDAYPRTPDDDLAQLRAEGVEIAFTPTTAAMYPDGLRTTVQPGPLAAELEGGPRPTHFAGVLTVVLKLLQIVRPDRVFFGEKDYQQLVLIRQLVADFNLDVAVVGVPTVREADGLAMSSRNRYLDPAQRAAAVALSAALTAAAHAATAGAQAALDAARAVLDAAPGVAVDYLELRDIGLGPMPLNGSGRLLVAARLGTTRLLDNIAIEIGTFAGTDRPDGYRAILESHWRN
row,SMILES,inhibition [%]
1,Cc1ccc(/C=c2\s/c(=C(/C#N)C(=O)N3CCCC3)n(Cc3ccco3)c2=O)s1,0
2,CCN(CC)CCCN1C(=O)C(=O)/C(=C(/O)c2ccccc2)C1c1ccccn1 (centres undefined),0
3,CCc1ccccc1NC(=O)c1cnc2n(c1=O)CCS2,2
4,C=CCn1c(SCC(=O)c2cc(C)n(C(C)COC)c2C)nc2sc(C)c(C)c2c1=O (centres undefined),4
5,COc1ccc(/C=N/n2c(=O)[nH]c3c([nH]c4ccc(C)cc43)c2=O)cc1CN1CCOCC1,2
6,c1ccc(Cn2nnnc2C(c2cccs2)N2CCSCC2)cc1 (centres undefined),0
7,COCC(=O)N(c1ccc(C(C)C)cc1)C1C=CS(=O)(=O)C1 (centres undefined),0
8,O=C(O)c1ccc(NC(=O)c2cccs2)cc1,0
9,CCC(c1nnnn1Cc1ccco1)N(CCc1ccccc1)Cc1cc2cccc(C)c2[nH]c1=O (centres undefined),1
10,CCOc1cc(/C=N/n2cnnc2)cc(Br)c1O,0
11,O=C(c1cccs1)N1CCc2ccccc21,0
12,CCOCC(=O)Nc1ccc(S(=O)(=O)N2CCOCC2)cc1,0
13,CCCn1c(SCC(=O)NC(=O)NCc2ccco2)n[nH]c1=O,0
14,CCOc1cc(C2c3c(n[nH]c3C)C(=O)N2c2ccc(Br)cc2)ccc1O (centres undefined),0
15,c1nc(NCC2(N3CCOCC3)CCCCC2)c2ccsc2n1,0
16,O=C(CCNS(=O)(=O)c1cccc2nsnc12)NCc1cccs1,1
17,O=C(Nc1nc(-c2ccc(S(=O)(=O)N3CCCC3)cc2)cs1)C1COc2ccccc2O1 (centres undefined),0
18,COc1ccccc1-c1noc(-c2cccnc2)n1,13
19,CSCCC(N=CC1=C(O)CC(C)(C)CC1=O)C(=O)O (centres undefined),2
20,COc1ccc(-c2c3c(=O)n(C)c(=O)n(C)c3cn2-c2cccc(OC)c2)cc1,0
21,O=C(C1CCC(CNS(=O)(=O)c2cccc3cccnc23)CC1)N1CCCC1 (centres undefined),0
22,Cn1c(=O)oc2cc(S(=O)(=O)NC3CCN(Cc4ccccc4)CC3)ccc21,0
23,O=C(Nc1ccc(F)cc1)c1cccc2c1C(=O)N(Cc1ccccn1)C2,0
24,CCc1cc2c(NCCC(=O)O)ncnc2s1,1
25,CCOC(=O)c1ccccc1NC(=O)c1cccnc1,0

row,SMILES,inhibition [%]
1,CCCn1c(SCC(=O)Nc2ccccc2C(=O)OC)nc2c1c(=O)n(C)c(=O)n2C,3
2,O=C(Nc1nccs1)NC(C(F)(F)F)C(F)(F)F,7
3,CCOc1ccc(CCNc2nc3c(c(=O)n(C)c(=O)n3C)n2CC)cc1OCC,0
4,O=C(NCc1ccc2c(c1)OCO2)C1CCC(CNc2c(N3CCCCC3)c(=O)c2=O)CC1 (centres undefined),0
5,NC(=O)CSc1nnc(-c2ccc(O)cc2)n1Cc1ccco1,0
6,CC(=O)N1CCN(S(=O)(=O)c2cccc(C(=O)Nc3ccc4c(c3)CCC4)c2)CC1,0
7,COCCN1CN(S(=O)(=O)c2ccccc2)c2nc3ccccc3nc21,0
8,CCOc1ccc(NCCC(=O)c2ccc3c(c2)OCO3)cc1,1
9,Cc1cccc(N2CCN(C(=O)CCn3c(=S)[nH]c4cc5c(cc4c3=O)OCO5)CC2C)c1 (centres undefined),9
10,C=CCc1cccc2cc(C(=O)NCc3cccnc3)c(=O)oc12,1
11,CC1(C)OC(=O)C(=CNc2ccccc2)C(=O)O1,4
12,Nc1nc(N2CCN(C/C=C/c3ccccc3)CC2)nc2ccccc12,7
13,CC(C)Cn1c(=O)c(C(=O)NCc2ccccn2)c(O)c2ccccc21,0
14,CCC(=O)/C=C1\Sc2ccc(OC)cc2N1CCO,3
15,CNC(=O)CSc1nnc(-c2cccc(S(=O)(=O)N3CCOCC3)c2)n1-c1ccc(F)cc1,0
16,CCOC(=O)N1CCN(C(=O)CN(C2CCCCC2)S(=O)(=O)c2ccc(F)cc2)CC1,0
17,O=C(NCC(=O)N(CCc1ccccc1)C(C(=O)NC1CCCC1)c1cccnc1)c1ccco1 (centres undefined),3
18,Cn1c(-c2ccc(F)cc2)cnc1NCc1ccccc1,0
19,O=C(O)CCNC(=O)c1ccccc1,3
20,c1ccc(-c2cc(-c3nc(-c4ccccn4)no3)c3ccccc3n2)cc1,0
21,C=CCn1c(=S)[nH]c2nc3c(cc2c1=O)COC(C)(C)C3,16
22,COc1ccccc1N1CCN(C(=O)c2c(-c3c(Cl)cccc3Cl)noc2C)CC1,0
23,COc1ccc(-c2noc(-c3ccccc3C(=O)Nc3cccnc3)n2)cc1OC,0
24,O=S(=O)(c1ccc(OCC(O)CN2CCc3ccccc3C2)cc1)N1CCOCC1 (centres undefined),9
25,Cc1ccc(-c2nnn(CC(=O)N(CC(=O)NCC3CCCO3)c3ccccc3)n2)o1 (centres undefined),3

row,SMILES,inhibition [%]
1,N#CC1=C(N)N(c2ccccc2)C2=C(C(=O)CCC2)C1c1cccs1 (centres undefined),0
2,O=C(COc1ccccc1F)NC1CC1,3
3,COC(=O)C1=C(C)OC(N)=C(C#N)C1c1ccccc1 (centres undefined),0
4,O=C(Cn1nc(Cc2cccnc2)c2ccccc2c1=O)NCC1CCCO1 (centres undefined),0
5,CCOC(=O)Cn1c(S(=O)(=O)Cc2ccccc2)nc2ccccc21,0
6,Oc1ccccc1-c1cc(C(F)(F)C(F)F)[nH]n1,0
7,COc1ccc(C)cc1NC(=O)CCN1CCCC1,0
8,COc1ccc(Cc2nc3ccc(S(N)(=O)=O)cc3[nH]2)cc1OC,0
9,CC(=O)c1cccc(N(CC(=O)N2CCCC2)S(C)(=O)=O)c1,0
10,COc1ccccc1-n1c(SCC(N)=O)nnc1-c1ccccc1,0
11,O=C(CSc1nccn1Cc1ccccc1)Nc1nccs1,0
12,CC(=O)Nc1ccc(NC(=O)Cn2cnc3c(cnn3C(C)(C)C)c2=O)cc1,3
13,CCOC(=O)c1cc(-c2ccc3c(c2)OCO3)nc2onc(C)c12,0
14,CC(=O)c1coc2ccc(OCC(=O)O)cc12,0
15,CCOC(=O)c1c(C)oc2ccc(OCC(=O)N(CC)CC)cc12,4
16,Cc1ccc2nc(SCC(=O)NCc3ccco3)c(C#N)cc2c1,0
17,O=C(CSc1nc2ncccc2[nH]1)Nc1ccc2c(c1)OCCO2,0
18,COc1ccc(N2CCN(C(=O)CCNS(=O)(=O)c3ccc(Br)s3)CC2)cc1,3
19,CCN1CCN(c2cc3c(cc2F)c(=O)c(C(=O)O)cn3C2CC2)CC1,0
20,Cc1ccc(C)c(NC(=O)C2CCC(C)(C(=O)O)C2(C)C)c1 (centres undefined),0
21,CCCC(=O)O[C@]1(C(=O)CCl)[C@@H](C)C[C@H]2[C@@H]3CCC4=CC(=O)C=C[C@]4(C)[C@@]3(F)C(=O)C[C@@]21C,0
22,Cc1cc2c(cc(C(=O)OCC(=O)NCc3cccs3)n2C(C)C)o1,0
23,CCOc1ccc(S(=O)(=O)Nc2ccc(Cl)cn2)c(C)c1C,0
24,Cc1nnc(NC2CCCCC2)[nH]c1=O,3
25,C=C(C)C1Cc2c(C)nn(-c3nc(C)cc(C)n3)c2C1 (centres undefined),0

row,SMILES,inhibition [%]
1,O=C(CN1CCOCC1)Nc1cccc(C(=O)Nc2cccc(C(F)(F)F)c2)c1,2
2,Cc1cc(C)n(-c2cc(N3CCOCC3)nc(-c3ccccc3)n2)n1,2
3,O=C(O)CN1C(=O)C2(OCCCO2)c2ccccc21,0
4,Cc1ccc(O)c(-c2cc(C(=O)Nc3ccc(S(=O)(=O)N4CC(C)OC(C)C4)cc3)[nH]n2)c1 (centres undefined),5
5,O=C(OCC(=O)N1CCC(Cc2ccccc2)CC1)c1ccc[nH]c1=O,0
6,CN(C)S(=O)(=O)c1ccc(C(=O)NCc2cccs2)cc1,4
7,CC1CCN(Cc2ccc(NC(=O)C3CCN(c4nnc(-n5cccc5)s4)CC3)cc2)CC1,0
8,COCCNC(=O)C(c1ccc(C)o1)N(Cc1ccc(OC)cc1)C(=O)Cn1nnc2ccccc21 (centres undefined),1
9,C=CCN1C(=O)/C(=C2\SC(N3CCOCC3)=NC2=O)c2cc(Br)ccc21,0
10,CCn1nccc1C(=O)Nc1nccs1,5
11,CCOCCn1c(CN2CCN(CC)CC2)nc2c1c(=O)n(C)c(=O)n2C,0
12,Cc1cc(C)n(CCCNC(=O)c2ccc3c(c2)NC(=O)CS3)n1,0
13,CCCC1Cc2c(sc3ncnc(N)c23)CO1 (centres undefined),0
14,O=c1[nH]c(N2CCc3ccccc32)nc2c1CCCC2,0
15,O=C1COc2ccc(C(=O)COC(=O)CCc3ccc(S(=O)(=O)N4CCOCC4)cc3)cc2N1,8
16,COc1ccc(C(=O)c2ccccc2)c(O)c1,1
17,COC(=O)C(C)Sc1nc2c(c(=O)n1-c1ccccc1)SCC2 (centres undefined),0
18,CN(C)CCN1C(=O)c2oc3ccc(Cl)cc3c(=O)c2C1c1cccc(Br)c1 (centres undefined),0
19,COc1cc(NC2=CC(=O)CC(C)(C)C2)cc(OC)c1,0
20,COc1cc(OC)cc(-c2nc(N)n[nH]2)c1,0
21,COC(=O)c1ccc(CSc2nc3c(cnn3-c3ccc(C)c(C)c3)c(=O)[nH]2)o1,3
22,Cc1cc(C)cc(-n2nnc(C(=O)NCc3ccco3)c2N)c1,0
23,COc1ccccc1N1CCN(C(=O)CSc2nc(-c3ccccc3)cc(=O)[nH]2)CC1,1
24,CCOC(=O)c1oc2ccccc2c1CSc1nnnn1-c1ccc(OC)cc1,1
